Assay results taken from PMC4336329 (PLoS ONE, 2015).
About 14,000 (4.5%) of roughly 310,000 compounds showed an effect of 50% or more. The effect is printed as a negative number. The sample holds strong results, similar compounds and a random draw of the others, so the mix is not that of the screen.
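Note: peak tail current of the secondary pulse compared with the same well before compound.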

The compounds below were run against human ether-à-go-go-related gene (hERG) potassium channel (human, UniProt Q12809) (assay: primary screen, population patch clamp on CHO cells stably expressing hERG; higher = less effect of the substance).
human ether-à-go-go-related gene (hERG) potassium channel, sequence (Q12809 whole entry, looked up): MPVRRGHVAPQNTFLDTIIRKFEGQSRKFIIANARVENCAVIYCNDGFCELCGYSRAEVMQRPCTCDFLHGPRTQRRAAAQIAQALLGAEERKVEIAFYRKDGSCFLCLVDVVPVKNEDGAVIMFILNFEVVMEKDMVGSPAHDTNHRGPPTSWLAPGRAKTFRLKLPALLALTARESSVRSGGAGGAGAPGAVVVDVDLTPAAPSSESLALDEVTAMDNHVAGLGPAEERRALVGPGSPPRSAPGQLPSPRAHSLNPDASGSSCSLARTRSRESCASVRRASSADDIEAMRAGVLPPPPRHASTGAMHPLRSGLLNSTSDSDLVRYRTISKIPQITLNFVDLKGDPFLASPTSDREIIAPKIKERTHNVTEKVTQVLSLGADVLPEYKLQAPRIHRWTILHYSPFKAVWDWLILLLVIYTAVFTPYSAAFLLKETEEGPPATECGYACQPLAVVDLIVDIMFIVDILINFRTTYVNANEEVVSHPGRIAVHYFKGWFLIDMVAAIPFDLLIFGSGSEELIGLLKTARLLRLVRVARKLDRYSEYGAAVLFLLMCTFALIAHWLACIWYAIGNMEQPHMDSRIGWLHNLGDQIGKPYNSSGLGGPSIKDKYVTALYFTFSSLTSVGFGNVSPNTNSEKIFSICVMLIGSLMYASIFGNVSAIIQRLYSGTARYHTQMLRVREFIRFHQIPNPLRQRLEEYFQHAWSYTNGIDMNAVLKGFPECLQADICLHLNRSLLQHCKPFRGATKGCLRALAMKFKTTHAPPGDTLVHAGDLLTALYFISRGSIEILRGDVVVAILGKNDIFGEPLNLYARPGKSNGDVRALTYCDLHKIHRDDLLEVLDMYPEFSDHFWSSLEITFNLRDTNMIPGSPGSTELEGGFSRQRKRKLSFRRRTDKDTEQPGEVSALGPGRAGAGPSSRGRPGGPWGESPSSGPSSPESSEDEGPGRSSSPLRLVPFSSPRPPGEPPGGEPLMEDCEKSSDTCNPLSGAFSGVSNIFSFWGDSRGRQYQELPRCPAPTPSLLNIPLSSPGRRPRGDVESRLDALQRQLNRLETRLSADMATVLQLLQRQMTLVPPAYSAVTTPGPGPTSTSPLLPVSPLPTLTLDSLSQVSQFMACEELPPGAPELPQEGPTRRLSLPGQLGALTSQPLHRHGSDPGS
For `CC(C)C[C@@H](C(=O)N[C@@H](C(=O)O)c1ccccc1)N1C(=O)N2CCc3c([nH]c4ccccc34)[C@@]2(C)C1=O`, the “hERG current change (%, negative = inhibition) at 10uM” value was -6.67%.
With `COc1ccc(N2C(=O)CC(N3CCN(c4ccccc4)CC3)C2=O)cc1` (stereo not shown) the “hERG current change (%, negative = inhibition) at 10uM” value was 8.93%.
`COc1cc(NC2c3ccccc3C(=O)N2Cc2ccccc2Cl)cc(OC)c1OC` (stereo not shown) was tested, and the “hERG current change (%, negative = inhibition) at 10uM” value was -0.846%.
With `Cc1ccccc1C(=O)NC1CC2CCC(C1)N2Cc1ccccc1` (stereo not shown) the “hERG current change (%, negative = inhibition) at 10uM” value was -25%.
For `COCCN(C(=O)CCCC(=O)Nc1ccccn1)C(C(=O)NC1CCCC1)c1ccc(C)cc1` (stereo not shown), the “hERG current change (%, negative = inhibition) at 10uM” value was -5.66%.
For `O=C(CCc1ccccc1)Nc1ccnn1C1CCN(C/C=C/c2ccccc2)CC1`, the “hERG current change (%, negative = inhibition) at 10uM” value was -72.1%.
In the case of `CCNCc1ccc(OCc2ccccc2F)c(OC)c1.Cl`, the “hERG current change (%, negative = inhibition) at 10uM” value is reported as -11%.
With `CC(C)C(=O)N1CCC(n2nccc2NC(=O)CCc2ccccc2)CC1` the “hERG current change (%, negative = inhibition) at 10uM” value was 18.7%.
For `CCOC(=O)C1Sc2[nH]c(=O)sc2C(c2ccc(Cl)cc2)C1C(=O)OCC` (stereo not shown), the “hERG current change (%, negative = inhibition) at 10uM” value was -1.1%.
In the case of `Cc1ccc(S(=O)(=O)N2CCN(C(=O)COC(=O)CCc3ccccc3)CC2)c(C)c1`, the “hERG current change (%, negative = inhibition) at 10uM” value is reported as -8.38%.
`CC(=O)n1cc([C@H]2C=C(C(=O)N3CCN(Cc4ccccc4)CC3)O[C@@H](OCc3ccc(CO)cc3)C2)c2ccccc21` was tested, and the “hERG current change (%, negative = inhibition) at 10uM” value was -24%.
With `CCn1c2c(c3cc(Cl)ccc31)CCCC2=O` the “hERG current change (%, negative = inhibition) at 10uM” value was 3.71%.
`O=S1(=O)N(Cc2ccccc2F)CCCN1Cc1c(F)cccc1Cl` was tested, and the “hERG current change (%, negative = inhibition) at 10uM” value was 7.29%.
For `Br.COc1ncnc2c1N=C1CC(C)(C)CC(N)=C1S2`, the “hERG current change (%, negative = inhibition) at 10uM” value was -10.4%.
`CN1CCN(CC(O)COc2ccccc2)CC1` (stereo not shown) was tested, and the “hERG current change (%, negative = inhibition) at 10uM” value was -0.905%.
For `COC(=O)c1[nH]c2ccc(C)cc2c1NC(=O)CN1CCN(C(=O)c2ccccc2)CC1.Cl`, the “hERG current change (%, negative = inhibition) at 10uM” value was -52.1%.
In the case of `COc1ccc(OC)c(-c2nc(C(=O)NCCCN3CCOCC3)cc3c2[nH]c2ccccc23)c1`, the “hERG current change (%, negative = inhibition) at 10uM” value is reported as -65.7%.
`COc1cccc(CN2CCC(N(CCc3ccccc3)Cc3ccccc3)CC2)c1OC.O=C(O)C(=O)O` was tested, and the “hERG current change (%, negative = inhibition) at 10uM” value was -60.3%.
With `Cc1c(C(=O)NC(C)CCc2ccccc2)cccc1[N+](=O)[O-]` (stereo not shown) the “hERG current change (%, negative = inhibition) at 10uM” value was -18.2%.
With `Cc1ccc(NC(=S)N(Cc2cccs2)Cc2cc3cccc(C)c3[nH]c2=O)cc1` the “hERG current change (%, negative = inhibition) at 10uM” value was -9.88%.
With `CCOc1ccccc1CN1C(=O)NC2(CCCCCC2)C1=O` the “hERG current change (%, negative = inhibition) at 10uM” value was 9.32%.
With `N#Cc1ccc(Cn2cc(C(=O)c3ccco3)c3ccccc32)cc1` the “hERG current change (%, negative = inhibition) at 10uM” value was -76.7%.
With `COc1cccc(-c2noc(Cn3nc(C)c([N+](=O)[O-])c3C)n2)c1` the “hERG current change (%, negative = inhibition) at 10uM” value was -6.89%.
`COc1ccc(N2CCN(C3CCCN(Cc4ccc(F)c(F)c4)C3)CC2)cc1` (stereo not shown) was tested, and the “hERG current change (%, negative = inhibition) at 10uM” value was -64.6%.
With `COc1ccc2c(CC(=O)Nc3cccc(S(=O)(=O)N4CCOCC4)c3)coc2c1` the “hERG current change (%, negative = inhibition) at 10uM” value was -32.4%.
With `Cc1nc2c(-c3ccc(F)cc3)c(C)nn2c(C)c1CCC(=O)N1CCOCC1` the “hERG current change (%, negative = inhibition) at 10uM” value was -53.3%.
`Cc1ccc(S(=O)(=O)NCCCCCC(=O)N(C)C)cc1` was tested, and the “hERG current change (%, negative = inhibition) at 10uM” value was 6.32%.
With `Cc1c(CN2CCC(n3nccc3NC(=O)C3CC3)CC2)[nH]c2ccccc12` the “hERG current change (%, negative = inhibition) at 10uM” value was -61%.
In the case of `CC(C)C(NC(=O)c1ccc(F)cc1)C(=O)Nc1cccnc1` (stereo not shown), the “hERG current change (%, negative = inhibition) at 10uM” value is reported as 0.585%.
For `O=C(CSCc1cccc(CSCC(=O)Nc2ccc3ccccc3c2)n1)Nc1ccc2ccccc2c1`, the “hERG current change (%, negative = inhibition) at 10uM” value was 9.54%.
With `Cc1cccn2cc(-c3cccc(S(=O)(=O)N4CCOCC4)c3)nc12` the “hERG current change (%, negative = inhibition) at 10uM” value was 0.676%.
With `COc1ccc(O[C@H]2C=C[C@@H](c3ccccc3)O[C@@H]2CO/N=C(\C)CCN2CCc3nc(-c4ccccc4)c(-c4ccccc4)cc3C2)cc1` the “hERG current change (%, negative = inhibition) at 10uM” value was 6.94%.
`CCCCn1c(O)c(C(CC)=NCCN2CCOCC2)c(=O)[nH]c1=O` was tested, and the “hERG current change (%, negative = inhibition) at 10uM” value was -15.3%.
`COc1cc(S(=O)(=O)NC2CCCC2)ccc1F` was tested, and the “hERG current change (%, negative = inhibition) at 10uM” value was 1.19%.
For `OC(C#CCN1CCCC1)(c1ccccc1)c1ccccc1`, the “hERG current change (%, negative = inhibition) at 10uM” value was -28.8%.
For `COc1ccccc1NC(=O)COC(=O)c1cc([N+](=O)[O-])ccc1N1CCCC1`, the “hERG current change (%, negative = inhibition) at 10uM” value was -0.76%.
In the case of `COc1ccccc1N1CCN(CCCOc2ccc(F)cc2)CC1`, the “hERG current change (%, negative = inhibition) at 10uM” value is reported as -71.8%.
`CC(Oc1ccc(Br)cc1)C(=O)O/N=C(\N)c1ccncc1` (stereo not shown) was tested, and the “hERG current change (%, negative = inhibition) at 10uM” value was 5.16%.
With `COc1cccc(CC(=O)Nc2nc3ccccc3[nH]2)c1` the “hERG current change (%, negative = inhibition) at 10uM” value was 10.7%.
With `COC(=O)c1cc(C(=O)OC)n(Cc2ccc(F)cc2)n1` the “hERG current change (%, negative = inhibition) at 10uM” value was -12.9%.
For `CCC1CCCCN1CC(=O)c1c(C)[nH]c2ccccc12` (stereo not shown), the “hERG current change (%, negative = inhibition) at 10uM” value was -27.4%.
For `N#CCCn1cc(/C=N/NC(N)=S)c(-c2ccccc2)n1`, the “hERG current change (%, negative = inhibition) at 10uM” value was -28%.
In the case of `O=C(NCCCN1CCOCC1)c1cccc(S(=O)(=O)N2CCc3ccccc3C2)c1`, the “hERG current change (%, negative = inhibition) at 10uM” value is reported as -17%.
With `COc1ccc(-n2cnnc2SC(C)C(=O)Nc2cccc([N+](=O)[O-])c2)cc1` (stereo not shown) the “hERG current change (%, negative = inhibition) at 10uM” value was -59.3%.
`NC(=O)c1nsc(C(=O)N(c2cccc(F)c2)C(C(=O)NCc2ccccc2)c2ccc(O)cc2)c1N` (stereo not shown) was tested, and the “hERG current change (%, negative = inhibition) at 10uM” value was -22.4%.
With `O=C(COC(=O)c1ccc2c(c1)OCCO2)NCCC1=CCCCC1` the “hERG current change (%, negative = inhibition) at 10uM” value was -10.8%.
